{"source": "ChEMBL document CHEMBL3988442", "about": "“University of Dundee, Small-Polar-MMV Screening Library” (2021)", "note": "Screen size: about 48,000 compounds; about 13,000 (27%) showed an effect of 50% or more. The list shows a part of the results."}
{"system": "Wolbachia pipientis", "test": "Anti-Wolbachia Cell-Based Screen", "format": "functional", "design": "scale not given: in the data most compounds retested in dose-response had high values", "conditions": "5 µM", "units": {"Percent Effect": "%"}}
{"smiles": "COC(=O)C(NC(=O)c1ccc(NC2CC2)nc1)c1ccccc1", "note": "(stereo not drawn)", "Percent Effect": -0.3075}
{"smiles": "FC(F)(F)c1nnc2n1CCN(c1nc(C3CC3)ns1)C2", "Percent Effect": 7.167}
{"smiles": "O=C(O)C(=O)O.c1csc(-c2noc(C3CN(Cc4ccc5c(c4)CCO5)C3)n2)c1", "Percent Effect": 26.44}
{"smiles": "Cc1cc(C(=O)NCCCn2nccc2C2CC2)c(=O)[nH]c1C", "Percent Effect": -16.3}
{"smiles": "CCn1cnnc1CNC(=O)N(C)Cc1ccc(F)c(F)c1", "Percent Effect": -10.5}
{"smiles": "Cc1nn(C)c(N2CCOCC2)c1CNCc1nccs1", "Percent Effect": -7.203}
{"smiles": "CC(C)c1nccn1C1CCCN(C(=O)c2cccc3c2OCO3)C1", "note": "(stereo not drawn)", "Percent Effect": -5.15}
{"smiles": "COc1ccc2[nH]c(C(=O)NCC3(N)CCCC3)cc2c1", "Percent Effect": 112.8}
{"smiles": "CN1CCCC(C(=O)N2CCC(Oc3ccccn3)CC2)C1", "note": "(stereo not drawn)", "Percent Effect": -2.88}
{"smiles": "CN1CCN(C(=O)[C@H]2CC[C@@H]3[C@@H](CCN3Cc3ccsc3)O2)CC1.O=C(O)C(F)(F)F.O=C(O)C(F)(F)F", "Percent Effect": -13.28}
{"smiles": "CN1CCOC(CNC(=O)CCCOc2ccccc2F)C1", "note": "(stereo not drawn)", "Percent Effect": -10.92}
{"smiles": "Fc1ccccc1CN1C[C@@H]2CN(Cc3cccnc3)CCO[C@@H]2C1.O=C(O)C(F)(F)F.O=C(O)C(F)(F)F.O=C(O)C(F)(F)F", "Percent Effect": 0.8548}
{"smiles": "COc1ncccc1CN1CC[C@@]2(O)CCN(C(=O)C3CCC3)C[C@H]2C1", "Percent Effect": 6.817}
{"smiles": "Clc1cccnc1N1CCC(NCc2cccc3cn[nH]c23)C1", "note": "(stereo not drawn)", "Percent Effect": 0.5809}
{"smiles": "Cc1cccc(N2CCC3(CCN(Cc4ccccn4)CC3)CC2)n1.O=C(O)C(F)(F)F.O=C(O)C(F)(F)F", "Percent Effect": 8.022}
{"smiles": "CCN(Cc1cc(F)c(OC)c(Cl)c1)Cc1nc(COC)no1", "Percent Effect": -30.92}
{"smiles": "CCC(=O)NC(C)c1ccccc1C", "note": "(stereo not drawn)", "Percent Effect": 111}
{"smiles": "CO[C@H]1CCN(C(=O)c2ccc3[nH]nnc3c2)C[C@@]12CCCO2", "Percent Effect": 102.9}
{"smiles": "Cc1cnn(CC2CCCCN2CCCS(N)(=O)=O)c1", "note": "(stereo not drawn)", "Percent Effect": -7.264}
{"smiles": "CC(C)c1nc(C2CCCN2CCOCC2CC2)no1", "note": "(stereo not drawn)", "Percent Effect": 114}
{"smiles": "O=C(NCCn1cccn1)Nc1cc(C(=O)N2CCOCC2)ccc1Cl", "Percent Effect": -1.545}
{"smiles": "Oc1nc(N2CCOCC2)nc2c1CCN(Cc1ccccc1)CC2", "Percent Effect": 129.9}
{"smiles": "Cc1cc(F)ccc1OC1(C(=O)O)CCN(Cc2cccnc2N)CC1", "Percent Effect": -8.297}
{"smiles": "O=C(c1cccc(S(=O)(=O)NCCCn2cccn2)c1)N1CCOCC1", "Percent Effect": -8.398}
{"smiles": "CCC(C#N)NC(=O)c1sccc1OC", "note": "(stereo not drawn)", "Percent Effect": 86.18}
{"smiles": "COc1ccc(F)cc1C(=O)N1CCn2c(nnc2C(F)(F)F)C1", "Percent Effect": -12.82}
{"smiles": "Cc1cccc(CN2CCCC3(CCC(=O)N3CCN(C)C)CC2)n1.O=C(O)C(F)(F)F.O=C(O)C(F)(F)F", "note": "(stereo not drawn)", "Percent Effect": 115.9}
{"smiles": "Cc1ccc2nc(CN3CCCC3c3cccnc3)cc(O)c2c1", "note": "(stereo not drawn)", "Percent Effect": 7.141}
{"smiles": "CCOc1ccc(N(C)Cc2nc(C)c(C)o2)cc1", "Percent Effect": 2.822}
{"smiles": "CCCC(C#N)NC(=O)CCCOc1cccc(F)c1", "note": "(stereo not drawn)", "Percent Effect": -0.6223}
{"smiles": "CN1CCN(C(=O)c2cncc(CC3CCCN(C)C3)c2)CC1", "note": "(stereo not drawn)", "Percent Effect": -11.29}
{"smiles": "N#Cc1cccc(CN2CCCC2Cn2cncn2)c1", "note": "(stereo not drawn)", "Percent Effect": -16.52}
{"smiles": "CS(=O)(=O)NC1CCCN(c2ccc(C#N)cn2)C1", "note": "(stereo not drawn)", "Percent Effect": 4.469}
{"smiles": "COC(=O)N1CCCC(NC(=O)NCc2cccc(C)n2)C1", "note": "(stereo not drawn)", "Percent Effect": -5.43}
{"smiles": "Cc1ccc(C(=O)N2CCn3cc(CN4CCCCC4)nc3C2)o1.O=C(O)C(F)(F)F", "Percent Effect": 18.27}
{"smiles": "CN(C)CC1CN(C(=O)CCc2ccccc2)Cc2nccn2C1.O=C(O)C(F)(F)F", "note": "(stereo not drawn)", "Percent Effect": 96.55}
{"smiles": "O=C(NCC1CC1)C1CN(Cc2ccncc2)Cc2ccnn2C1.O=C(O)C(F)(F)F.O=C(O)C(F)(F)F.O=C(O)C(F)(F)F", "note": "(stereo not drawn)", "Percent Effect": 99.23}
{"smiles": "CSC(C)CC(=O)N1CCC(n2ccnn2)CC1", "note": "(stereo not drawn)", "Percent Effect": 6.562}
{"smiles": "c1cc(CN2CCCn3nnc(COCC4CC4)c3C2)ccn1", "Percent Effect": -2.908}
{"smiles": "Cc1nn(C)c(N(C)C)c1CNC1CCc2c(F)cccc21.Cl", "note": "(stereo not drawn)", "Percent Effect": -3.746}
{"smiles": "Cc1ccc(C(NC(=O)CCNC(=O)c2ccoc2)C(F)(F)F)cc1", "note": "(stereo not drawn)", "Percent Effect": 20.44}
{"smiles": "CC(=O)c1ccc(C(=O)NCC2Cc3ccccc3O2)s1", "note": "(stereo not drawn)", "Percent Effect": -26.22}
{"smiles": "CCNC(c1ccc(C)cc1)c1cccnc1", "note": "(stereo not drawn)", "Percent Effect": 100.9}
{"smiles": "COCC(=O)N1CC[C@H]2OCC[C@@]2(c2nc(C)no2)C1", "Percent Effect": 6.759}
{"smiles": "CCCC(C)CS(=O)(=O)NCCc1csc(N2CCCC2)n1", "note": "(stereo not drawn)", "Percent Effect": 5.842}
{"smiles": "COc1ccc(OC)c2c(C)cc(N(CCO)CCO)nc12", "Percent Effect": -7.73}
{"smiles": "NC(=O)Cn1ccnc1C1CCCN(CCSc2ccccc2)C1", "note": "(stereo not drawn)", "Percent Effect": 0.1316}
{"smiles": "O=S(=O)(C1CC1)N1CCC2(CC1)COC(COc1cccnc1)C2", "note": "(stereo not drawn)", "Percent Effect": -3.155}
{"smiles": "Cc1ccccc1CN(C)C(=O)c1ccoc1", "Percent Effect": -7.893}
{"smiles": "c1ccc(C2=NOC3(CCN(Cc4c[nH]c5ccccc45)CC3)C2)cc1", "Percent Effect": 122.3}
{"smiles": "CCOC(=O)N1CCN(c2nc(NC3CC3)c3ccccc3n2)CC1.Cl", "Percent Effect": 12.46}
{"smiles": "COCc1cc(O)nc(C2CCCN(Cc3cccc(OC)c3)C2)n1", "note": "(stereo not drawn)", "Percent Effect": 123.8}
{"smiles": "Cc1cc(C(=O)Nc2ccnc(OC3CCOC3)c2)c(C)o1", "note": "(stereo not drawn)", "Percent Effect": -9.731}
{"smiles": "CS(=O)(=O)N1CC[C@H]2O[C@H](C(=O)NCc3cccnc3)CC[C@H]21", "Percent Effect": -7.533}
{"smiles": "c1ccc(-c2nc(CN3CCCC3Cn3cccn3)no2)cc1", "note": "(stereo not drawn)", "Percent Effect": 97.29}
{"smiles": "Cc1nn(C)cc1NC(=O)CN1CCC(Oc2cnccn2)CC1", "Percent Effect": 129.5}
{"smiles": "COc1ccc(-c2cc(CN)ccc2F)c(OC)c1OC", "Percent Effect": 2.502}
{"smiles": "CCN1Cc2cc(F)ccc2N(C(C)=O)CCC1=O", "Percent Effect": 105.8}
{"smiles": "O=S1(=O)CCC(c2nc(-c3cccc(Br)c3)no2)C1", "note": "(stereo not drawn)", "Percent Effect": -8.148}
{"smiles": "Cc1cccnc1NCCNC(=O)C1CCN(C(=O)N(C)C)CC1", "Percent Effect": -7.872}
{"smiles": "Oc1cc(CC2COCCN(CC3(O)CCOCC3)C2)ncn1", "note": "(stereo not drawn)", "Percent Effect": 130}
{"smiles": "CCCNC(=O)CCNC(=O)N1CCC(=Cc2ccccc2)CC1", "Percent Effect": 1.443}
{"smiles": "Oc1cccc(CN2CCN(c3nccc(CCC(F)(F)F)n3)CC2)c1", "Percent Effect": 0.5395}
{"smiles": "COc1ccc2c(c1)CCCN(C(C)C(=O)NC(N)=O)C2", "note": "(stereo not drawn)", "Percent Effect": -1.078}
{"smiles": "CCCS(=O)(=O)c1ccc(N2CCC(Cc3ccccc3)CC2)nn1", "Percent Effect": 21.52}
{"smiles": "CC(C)c1nc(S(=O)(=O)Nc2ccnn2C2CCCC2)c[nH]1", "Percent Effect": -16.48}
{"smiles": "Cc1noc(C)c1CN1Cc2cnn(C)c2C(COCC2CC2)C1.O=C(O)C(F)(F)F.O=C(O)C(F)(F)F", "note": "(stereo not drawn)", "Percent Effect": -11.34}
{"smiles": "Cc1ccc(C(=O)N2CCc3ncnc(C)c3CC2)o1", "Percent Effect": -4.866}
{"smiles": "CCC(CO)N(Cc1cccc(O)c1)Cc1ccccc1C", "note": "(stereo not drawn)", "Percent Effect": -1.955}
{"smiles": "COCCc1noc(-c2ccc(=O)[nH]c2)n1", "Percent Effect": -16.05}
{"smiles": "C/N=C1\\c2cc3cc(OC)ccc3n2CCN1C.Cl", "Percent Effect": 97.02}
{"smiles": "O=C(NC[C@H]1OC[C@@H](NCc2cccs2)[C@@H]1O)N1CCOCC1", "Percent Effect": 1.798}
{"smiles": "COc1ccccc1OCC(=O)N1CCC[C@]2(C[C@@H](OC)CO2)C1", "Percent Effect": -30.12}
{"smiles": "CCN(CCNC(=O)c1cccnc1OCCOC)C1CC1", "Percent Effect": 95.99}
{"smiles": "COc1ccc2c(c1)nc1n2[C@@H](CNCc2ccccc2)COC1", "Percent Effect": -7.543}
{"smiles": "OC1(CN2CCCCC2)CCN(c2nccc(C(F)(F)F)n2)C1", "note": "(stereo not drawn)", "Percent Effect": 108.3}
{"smiles": "O=C(C1CC1)N1CCC(c2nc(-c3ccccc3)n[nH]2)CC1", "Percent Effect": -8.829}
{"smiles": "COCCN1CCc2ncnc(N(C)C)c2CC1", "Percent Effect": 110.9}
{"smiles": "Cc1nc(C)n(CC2CN(S(C)(=O)=O)Cc3nccn3C2)n1", "note": "(stereo not drawn)", "Percent Effect": 2.83}
{"smiles": "O=C(Nc1ccncc1)NC1CCN(c2ccccc2Cl)C1=O", "note": "(stereo not drawn)", "Percent Effect": 1.637}
{"smiles": "CCN1C(=O)[C@H]2CN(CC(C)C)C[C@H]2C12CCN(C(=O)NC(C)C)CC2.O=C(O)C(F)(F)F", "Percent Effect": -7.35}
{"smiles": "CCCC(=O)NC1CCCN(Cc2cccs2)C1", "note": "(stereo not drawn)", "Percent Effect": 90.44}
{"smiles": "c1csc(-c2noc(CCCN3CCCC3Cn3cccn3)n2)c1", "note": "(stereo not drawn)", "Percent Effect": -9.384}
{"smiles": "CN1CCC(NC(=O)c2cc(Cl)cc(Br)c2O)C1=O", "note": "(stereo not drawn)", "Percent Effect": 99.64}
{"smiles": "Cc1nccn1-c1cccc(C2CCCN2S(=O)(=O)c2cn(C)cn2)n1", "note": "(stereo not drawn)", "Percent Effect": -2.327}
{"smiles": "Cc1ccc(S(=O)(=O)NC(C)C#N)cc1Br", "note": "(stereo not drawn)", "Percent Effect": -6.675}
{"smiles": "CCOCCCn1c(NC(=O)c2scnc2C)nc2ccccc21", "Percent Effect": 25.92}
{"smiles": "O=C(NCCc1cc(=O)[nH]cn1)c1[nH]nc2c1CCCC2", "Percent Effect": -3.827}
{"smiles": "Cc1ccc(C(CNC(=O)c2c(C)noc2C(C)C)N(C)C)cc1", "note": "(stereo not drawn)", "Percent Effect": 95.03}
{"smiles": "CCCOC1CCCN(c2nc(COC)nc3c2cnn3C)C1", "note": "(stereo not drawn)", "Percent Effect": 118.8}
{"smiles": "Fc1cnc(N2CCOCC3(CCCN(c4nncs4)C3)C2)nc1", "note": "(stereo not drawn)", "Percent Effect": -12.3}
{"smiles": "OC1(CNCc2ccc(F)c(C(F)(F)F)c2)CCSCC1", "Percent Effect": 2.477}
{"smiles": "O=C1N(CCC2CCCCC2)CCCC1(O)CNCCc1ccccc1", "note": "(stereo not drawn)", "Percent Effect": 4.403}
{"smiles": "CC1(C)CNC(=O)c2nc(-c3n[nH]c(=O)[nH]3)[nH]c2C1", "Percent Effect": -9.314}
{"smiles": "CC(C)OCCC(=O)Nc1ncn(CC(=O)N2CCCCCC2)n1", "Percent Effect": -17.71}
{"smiles": "CCc1nc(C2CCCN2C(=O)CCc2nc(C(C)(C)C)no2)no1", "note": "(stereo not drawn)", "Percent Effect": 121.6}
{"smiles": "CC(C)(C)c1n[nH]c(C2CN(C(=O)c3cc(C4CC4)[nH]n3)CCO2)n1", "note": "(stereo not drawn)", "Percent Effect": 116}
{"smiles": "COc1ccccc1NCC(=O)Nc1cnn(Cc2ccccn2)c1", "Percent Effect": -4.871}
{"smiles": "CN(C)S(=O)(=O)N1C[C@@H]2CC[C@H](C1)N(Cc1ccc(F)c(F)c1)C2", "Percent Effect": -2.464}
{"smiles": "O=c1n(CCSCc2ccccc2Br)nc2ccccn12", "Percent Effect": -15.86}
{"smiles": "O=C(Cn1cnnn1)NCC1(O)CCCc2ccccc21", "note": "(stereo not drawn)", "Percent Effect": -5.769}
{"smiles": "COC(C)(C)c1noc(C2(C#N)CCCCC2)n1", "Percent Effect": -1.328}
{"smiles": "Cc1nc(NC(=O)C2CCCN(C(=O)C3CC3)C2)sc1C", "note": "(stereo not drawn)", "Percent Effect": 22.45}
